This is part of a sample that, as a whole, favours compounds with a hit. Of some 83,000 tested, about 20% had one in any assay.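 Negative percent growth values reflect cell death: -40 means 40% of the cells present at the start died, and -100 means all died.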 Unmarked numbers belong to inactive results. Calls of active or inactive are those of the source. How the source made its calls: active means growth percent below 10; inactive means the rest.

The assay relates to HL-60(TB) leukemia. Description: NCI-60 one-dose screen, 48 h (100 = growth as untreated, 0 = no growth, -100 = all killed). The following applies: 10 µM unless noted.
Regarding `CCCCC/C=C/C/C=C/CCCCCCCC1=NC(C)(C)CN1C(C)C`, the growth is 13.7%.
As for `CCN(CC)CCCC(C)Nc1ccnc2ccc(Oc3ccccc3)cc12` (stereo not given), the figure is 72.6%.
As for `COc1ccccc1N1CCN(CCn2c(=O)c3c(c4ccccc4n3C)n(C)c2=O)CC1`, the figure is 109%.
Consider `CCOC(=O)c1c2c(c(C)n1Cc1ccccc1)-c1nc(N)ncc1CC2`, for which the growth is 96.2%.
As for `CNC(=O)c1cc(Oc2ccc(NC(=O)Nc3ccc(Cl)c(OC4CCCCC4)c3)c(F)c2)ccn1`, the figure is 82.9%; as for `CNCC[C@H](Oc1cccc2ccccc12)c1cccs1`, 85.5%; as for `Cc1ccc(C(c2c(O)c3cc(Br)ccc3[nH]c2=O)c2c(O)c3cc(Br)ccc3[nH]c2=O)cc1`, 92.2%.
As for `O=P([O-])(O)OP(=O)([O-])O.[NH-][C@H]1CCCC[C@@H]1[NH-].[OH-].[OH-].[Pt+4]`, the figure is 111%.
In the case of `O=C(c1nc2ccccc2[nH]1)C1[C@@H](c2cccc(O)c2)C2CC3CCCCC3N2[C@@]12C(=O)Nc1cc(Cl)ccc12` (stereo not given in full), the growth was 6.59% (active).
As for `Cc1nc2c(=O)nc3s/c(=C\c4ccco4)c(=O)n3c2nc1C`, the figure is 98%; as for `C[N+](C)(C)CN1C(=O)c2ccccc2C1=O`, 96.1%.
As for `C/C(=N\Nc1cc(C)nc2ccc(Br)cc12)c1ccc([N+](=O)[O-])cc1`, the figure is -37.4% (active); as for `COc1ccc2c(c1)c(CC(=O)[Se]C)c(C)n2C(=O)c1ccc(Cl)cc1`, -38.9% (active).
As for `COC(=O)c1c2c(n3ccccc13)C(=O)c1ccccc1C2=O`, the figure is 58.6%; as for `CN1CCn2c(c(Sc3ccc(C(=O)NO)cc3)c3ccccc32)C1=O`, -1.35% (active); as for `COc1cc(C(=O)N2CCN(C(=O)c3cc(OC)c(OCc4ccccc4)cc3N)CC2)c(N)cc1OCc1ccccc1`, 112%.
`CCOC(=O)/C(C#N)=C1/NNC(=Nc2cccnc2)S1`: the growth was 102%.
Regarding `COc1ccc(S(=O)(=O)NCCCNc2cc(-c3c(-c4cccc(OC)c4)nc4sccn34)ccn2)cc1`, the growth was 32.7%.
As for `N[C@@H](CCCCNCC(=O)O)C(=O)O`, the figure is 106%; as for `COc1ccc(-c2c3c(N)c4c(nc3nc3c2c(C)nn3-c2ccccc2)CCCC4)cc1`, 87.2%; as for `O=C1CSC(=S)N1/N=C/c1ccc(Cl)s1`, 91%.
Regarding `Cn1ccnc1C(=O)/C=C/c1ccc(CC(=O)Nc2ccc(S(F)(F)(F)(F)F)cc2)cc1`, the growth was -11.5% (active).
As for `COc1cccc(C(=O)NNC(=O)c2cccc3ccccc23)c1`, the figure is 97.8%; as for `C=C1C(=O)O[C@H]2[C@H]1CC/C(CNC(=O)c1cc3ccccc3[nH]1)=C\CC[C@@]1(C)O[C@@H]21`, -41.5% (active); as for `COCc1cc2c(cc1Br)OCO2`, 105%.
As for `O=C(CC1Sc2ccccc2NC1=O)NNc1ccc(F)cc1` (stereo not given), the figure is 14.3%; as for `Cc1cc2nc3c4cc(C=O)ccc4n(CCN(C)C)c3nc2cc1C`, 16.9%; as for `Cn1nc(C(F)(F)F)c(-c2ccc(Cl)c(C(F)(F)F)c2)c1-c1ccc(OCc2ccc(Cl)cc2)cc1O`, 9.3% (active).
As for `[Cl-].[Rh+3].c1ccc(-c2ccnc3c2ccc2c(-c4ccccc4)ccnc23)cc1.c1ccc(-c2ccnc3c2ccc2c(-c4ccccc4)ccnc23)cc1.c1ccc(-c2ccnc3c2ccc2c(-c4ccccc4)ccnc23)cc1`, the figure is 99.9%; as for `O=C1/C(=C/c2ccccc2F)CNC/C1=C\c1ccccc1F`, -42.9% (active); as for `CCN(C(=O)N1CCN(c2cc3c(cc2F)c(=O)c(C(=O)O)cn3C2CC2)CC1)c1nc(-c2ccccc2)cs1`, -34% (active).
For the compound `O=C1NCN(CCO)CN1`, the growth was 97.5%.
Take `O=Nc1c(-c2c(O)[nH]c3ncccc23)[nH]c2ccccc12`: the growth was 125%.
As for `O=C(Oc1ccc(CO[N+](=O)[O-])cc1)c1ccccc1`, the figure is -45.9% (active); as for `CCOC(=O)C1(C)CCCC1N` (stereo not given), 98.5%; as for `CO[C@H](C(=O)[C@@H](O)[C@@H](C)O)[C@@H]1Cc2cc3cc(O[C@H]4C[C@@H](O[C@H]5C[C@@H](O)[C@H](O)C(C)O5)[C@H](O)C(C)O4)c(C)c(O)c3c(O)c2C(=O)[C@H]1O[C@H]1C[C@@H](O[C@H]2C[C@@H](O[C@H]3C[C@](C)(O)C(=O)C(C)O3)[C@@H](O)C(C)O2)[C@H](O)C(C)O1` (stereo not given in full), 2.34% (active).
As for `COCCCOc1cc(C[C@@H](C[C@H](N)[C@@H](O)C[C@H](C(=O)NCC(C)(C)C(N)=O)C(C)C)C(C)C)ccc1OC`, the figure is 111%.
As for `COc1cccc(-c2nc3sccn3c2-c2ccnc(NCCNS(=O)(=O)c3c(Cl)cccc3Cl)c2)c1`, the figure is 25.9%; as for `Nc1ccc(CC(=O)O)c(N)c1`, 102%; as for `COc1ccc(Cn2c(Br)c3c(c2-c2cc(OC)c(OC)c(OC)c2)CCc2sc(NC(=O)c4ccc(OC)cc4)nc2-3)cc1`, 56.4%.

The record behind these values is PubChem BioAssay (NCI).
